Experimental findings from PubChem BioAssay (NCI) are described below.

What all share (assay): NCI-60 one-dose screen, 48 h (100 = growth as untreated, 0 = no growth, -100 = all killed)
One experiment deals with SR leukemia. As to conditions: 10 µM unless noted.
For a further experiment, the system named is RPMI-8226 leukemia. To be noted: 10 µM unless noted.
Another experiment relates to OVCAR-8 ovarian. As to conditions: 10 µM unless noted.
The test system of the next experiment is OVCAR-5 ovarian. As to conditions: 10 µM unless noted.
The test system of a further experiment is OVCAR-4 ovarian. As to conditions: 10 µM.
For a further experiment, the system named is SK-OV-3 ovarian. To be noted: 10 µM unless noted.
The next experiment deals with IGROV1 ovarian. To be noted: 10 µM unless noted.
For another experiment, the system named is OVCAR-3 ovarian. To be noted: 10 µM unless noted.
The next experiment has as its system NCI/ADR-RES ovarian. To be noted: 10 µM unless noted.
For another experiment, the system named is T-47D breast. To be noted: 10 µM unless noted.
Another experiment relates to MDA-MB-435 melanoma. To be noted: 10 µM unless noted.
The next experiment deals with MCF7 breast. As to conditions: 10 µM unless noted.
The next experiment has as its system HCT-116 colon. To be noted: 10 µM unless noted.
The next experiment concerns HCC-2998 colon. As to conditions: 10 µM unless noted.
For the next experiment, the system named is KM12 colon. As to conditions: 10 µM unless noted.
In another experiment the test system is HS 578T breast. To be noted: 10 µM unless noted.
In another experiment the test system is SW-620 colon. To be noted: 10 µM unless noted.
The subject of another experiment is BT-549 breast. As to conditions: 10 µM unless noted.

The panel holds about 83,000 compounds, 20% with a hit somewhere; the sample as a whole holds those more often.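 Negative percent growth values reflect cell death: -40 means 40% of the cells present at the start died, and -100 means all died.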 Values without a mark were called inactive. Calls of active or inactive are those of the source. Rule for the calls: active = growth percent below 10; inactive = the rest.

For `O=C1/C(=C/c2ccc(OCc3ccccc3)cc2)Oc2cc(OCCN3CCCCC3)ccc21`, the growth is 13.3% with SR leukemia; 54% in the experiment on RPMI-8226 leukemia; 89.8% with OVCAR-8 ovarian; 88.8% with OVCAR-5 ovarian; 61.2% with OVCAR-4 ovarian; 104% in the experiment on SK-OV-3 ovarian. The growth is 87% with IGROV1 ovarian; 88.1% in the experiment on OVCAR-3 ovarian; 79.2% in the experiment with NCI/ADR-RES ovarian; 63.4% in the experiment with T-47D breast; 54.7% in the experiment on MDA-MB-435 melanoma; 65.2% with MCF7 breast. Further, the growth in the experiment with HCT-116 colon was 52.3%; in the experiment on HCC-2998 colon, 90.5%; in the experiment with KM12 colon it was 82.3%.

In the case of `CC1Cc2c(Cl)ncnc2N(C)c2ccccc21` (stereo unspecified), the growth in the experiment on SR leukemia was 6.5% (active); in the experiment with RPMI-8226 leukemia, 12.2%; in the experiment on OVCAR-8 ovarian, 10.7%; in the experiment on OVCAR-5 ovarian, 41.8%; in the experiment with OVCAR-4 ovarian, 21.5%; in the experiment on SK-OV-3 ovarian, 15.8%. Besides, the growth in the experiment on IGROV1 ovarian was 50.5%; in the experiment on HS 578T breast it was 24.6%; in the experiment with NCI/ADR-RES ovarian it was 16.6%; in the experiment on T-47D breast it was 42.5%; in the experiment on MDA-MB-435 melanoma it was 14.9%; in the experiment with SW-620 colon it was 14%. For the same compound, the growth in the experiment on MCF7 breast was 14.1%; in the experiment with HCT-116 colon, 12.9%; with HCC-2998 colon, 34.5%; with KM12 colon it was 11.3%.

On to `CN(C)CCCNc1nc(-c2cccc(C(Cl)(Cl)Cl)c2)nc(C(Cl)(Cl)Cl)n1`, for which the growth in the experiment on SR leukemia was 77.8%; in the experiment with RPMI-8226 leukemia it was 99.5%; in the experiment on OVCAR-8 ovarian, 101%; with OVCAR-5 ovarian, 106%; in the experiment with OVCAR-4 ovarian, 107%; in the experiment on SK-OV-3 ovarian, 111%. In addition, the growth is 94.4% with IGROV1 ovarian; 117% in the experiment on OVCAR-3 ovarian; 109% in the experiment on T-47D breast; 77.8% in the experiment on BT-549 breast; 105% with MDA-MB-435 melanoma; 98.8% in the experiment on SW-620 colon. Further, the growth in the experiment on MCF7 breast is 93.5%; in the experiment on HCC-2998 colon, 107%; in the experiment on KM12 colon it was 111%.

In the case of `CNc1cc(C(=O)O)nc(NC)n1`, the growth in the experiment on SR leukemia was 107%; in the experiment on RPMI-8226 leukemia, 103%; in the experiment on OVCAR-8 ovarian, 101%; with OVCAR-5 ovarian, 92.1%; with OVCAR-4 ovarian, 97.6%; with SK-OV-3 ovarian it was 109%. Moreover, the growth in the experiment with IGROV1 ovarian was 99.1%; with HS 578T breast, 94.7%; with NCI/ADR-RES ovarian it was 99.4%; in the experiment with T-47D breast it was 102%; with BT-549 breast it was 88.7%; with MDA-MB-435 melanoma, 95.6%. Also, the growth with SW-620 colon was 98.1%; in the experiment with MCF7 breast, 99.4%; in the experiment on HCT-116 colon, 104%; in the experiment on HCC-2998 colon it was 94.7%; in the experiment on KM12 colon, 102%.

On to `CC(C)CCSC1=CC(=O)c2ccccc2C1=O`, for which the growth in the experiment with SR leukemia was 6.01% (active); with RPMI-8226 leukemia, -62.3% (active); with OVCAR-8 ovarian it was 56.4%; in the experiment on OVCAR-5 ovarian, 112%; in the experiment on OVCAR-4 ovarian it was -50.6% (active); in the experiment on SK-OV-3 ovarian, 104%. Further, the growth in the experiment on IGROV1 ovarian is -35.3% (active); in the experiment with OVCAR-3 ovarian, -57.5% (active); in the experiment on NCI/ADR-RES ovarian, 76.3%; in the experiment on T-47D breast it was -41.4% (active); in the experiment on MDA-MB-435 melanoma it was 63.8%; in the experiment on SW-620 colon, -16.7% (active). The growth was 42.5% in the experiment with MCF7 breast, -100% (active) in the experiment on HCT-116 colon and 100% in the experiment with HCC-2998 colon.

Turning to `O=C(NCc1ccccc1)C(Cl)Cl`, the growth in the experiment on SR leukemia was 95.1%; with RPMI-8226 leukemia, 101%; in the experiment on OVCAR-8 ovarian, 101%; in the experiment with OVCAR-5 ovarian it was 91.7%; in the experiment with OVCAR-4 ovarian it was 102%; with SK-OV-3 ovarian, 101%. Moreover, the growth in the experiment on IGROV1 ovarian is 101%; in the experiment on HS 578T breast, 105%; in the experiment with NCI/ADR-RES ovarian it was 104%; in the experiment on T-47D breast, 102%; in the experiment with MDA-MB-435 melanoma, 103%; with SW-620 colon it was 107%. The figures for the growth in the experiment on HCT-116 colon, in the experiment on HCC-2998 colon and with KM12 colon were 108%, 107% and 101%, respectively.

On to `COc1ccc(/C=C/C(=C/c2c(O)[nH]c3cc(Br)ccc23)N=O)cc1`, for which the growth is 70.2% in the experiment on SR leukemia; 123% in the experiment with RPMI-8226 leukemia; 104% in the experiment on OVCAR-8 ovarian; 110% in the experiment with OVCAR-5 ovarian; 101% in the experiment on OVCAR-4 ovarian; 114% with SK-OV-3 ovarian. The growth with IGROV1 ovarian was 103%; in the experiment with OVCAR-3 ovarian, 114%; with T-47D breast it was 103%; with BT-549 breast it was 106%; in the experiment with MDA-MB-435 melanoma, 108%; with SW-620 colon it was 113%. Also, the growth in the experiment with MCF7 breast is 104%; in the experiment with HCC-2998 colon it was 121%; in the experiment with KM12 colon, 97.1%.

Regarding `CC(C)OC(=O)Nc1cc(F)c(F)cc1F`, the growth in the experiment on SR leukemia was 102%; with RPMI-8226 leukemia, 101%; in the experiment on OVCAR-8 ovarian, 100%; with OVCAR-5 ovarian, 93.5%; in the experiment with OVCAR-4 ovarian it was 103%; in the experiment with SK-OV-3 ovarian it was 100%. In addition, the growth with IGROV1 ovarian is 95.5%; in the experiment with HS 578T breast, 101%; with NCI/ADR-RES ovarian, 102%; in the experiment with T-47D breast, 104%; in the experiment on BT-549 breast, 104%; in the experiment on MDA-MB-435 melanoma it was 103%. In addition, the growth in the experiment on SW-620 colon was 99.2%; in the experiment on MCF7 breast, 94.3%; in the experiment on HCT-116 colon, 110%; in the experiment on HCC-2998 colon, 101%; in the experiment with KM12 colon, 101%.

`COCc1nc2ccccc2[nH]1`: the growth is 101% in the experiment with SR leukemia; 108% in the experiment on RPMI-8226 leukemia; 102% in the experiment with OVCAR-8 ovarian; 99.8% in the experiment on OVCAR-5 ovarian; 106% in the experiment with OVCAR-4 ovarian; 101% with SK-OV-3 ovarian. The growth is 101% in the experiment on IGROV1 ovarian; 101% in the experiment with HS 578T breast; 98.9% in the experiment on NCI/ADR-RES ovarian; 104% in the experiment with T-47D breast; 164% in the experiment on BT-549 breast; 102% with MDA-MB-435 melanoma. Moreover, the growth with MCF7 breast is 88.7%; in the experiment with HCC-2998 colon it was 106%.

On to `Cc1cc(-c2ccc(N=Nc3c(S(=O)(=O)O)cc4cc(S(=O)(=O)O)cc(N)c4c3O)c(C)c2)ccc1N=Nc1cc(S(=O)(=O)O)c2ccccc2c1O`, for which the growth was 106% in the experiment on SR leukemia; 98.5% in the experiment with RPMI-8226 leukemia; 96.6% in the experiment with OVCAR-8 ovarian; 86.8% with OVCAR-5 ovarian; 105% with OVCAR-4 ovarian; 93.4% with SK-OV-3 ovarian. The growth in the experiment on IGROV1 ovarian was 95.8%; in the experiment on HS 578T breast, 90.7%; with NCI/ADR-RES ovarian, 97.2%; with T-47D breast, 99.6%; in the experiment on BT-549 breast, 107%; in the experiment on MDA-MB-435 melanoma, 104%. The growth is 109% in the experiment on SW-620 colon; 92.2% in the experiment on MCF7 breast; 96.4% with HCT-116 colon; 104% in the experiment with HCC-2998 colon; 102% with KM12 colon.
